From PubChem
RMI FANCM FP: blocks RMI1/RMI2 complex binding to FANCM MM2 peptide | FP signal (polarization) at 33 µM | AID 1159607 | Fluorescence polarization, RMI core complex with F-MM2 peptide; stronger effect = lower value | hit rate 0.58% among 70,000; in the data active = FP signal below about 40
Hits are given with their value; ! = a repeat was not active. Shown is part of a subset that was picked to be rich in hits.

Results for CCOc1ccc(N2C(=S)NC3c4cc([N+](=O)[O-])ccc4OC2(C)C3C)cc1 (stereo not drawn) ?
RMI FANCM FP: inactive

How did Cc1cc2cc(CNC(=O)c3ccccc3Cl)ccc2n1C do in these assays?
RMI FANCM FP: 30

Results for O=C(N/N=C\c1cc(Cl)cc(Cl)c1O)c1ccncc1 ?
RMI FANCM FP: inactive

Results for Cc1ccc(NC(=O)NCCS(=O)(=O)c2c(C)n(Cc3ccccc3)c3ccccc23)cc1C ?
RMI FANCM FP: 31

How did c1ccc(N=Nc2c3[nH]c4ccccc4nc-3c3ccccc23)cc1 do in these assays?
RMI FANCM FP: inactive

How did COC(=O)/C(C#N)=C\c1cc([N+](=O)[O-])ccc1N1CCCC1 do in these assays?
RMI FANCM FP: inactive

What do the screens show for `O=C(Cc1ccc(Cl)cc1)NCCOc1ccc(F)cc1`?
RMI FANCM FP: inactive

How did COc1cc(C(=O)Nc2nnc(-c3ccc4c(c3)OCO4)o2)cc(OC)c1OC do in these assays?
RMI FANCM FP: 33

What do the screens show for `N#C/C(=C/c1ccoc1-c1ccc([N+](=O)[O-])cc1)C(N)=S`?
RMI FANCM FP: 24

Results for COc1ccc(N=Nc2cc(C)c3cc(C(C)C)ccc(C)c2-3)cc1 ?
RMI FANCM FP: -11

What do the screens show for `COc1ccc(N=Nc2cc(C)c(O)c(CN3CCCCC3)c2)cc1`?
RMI FANCM FP: inactive

What do the screens show for `CSc1nccc(-c2ccc(Br)s2)n1`?
RMI FANCM FP: inactive

Results for O=C(NCC1CCN(Cc2ccccc2)CC1)C(=O)Nc1ccc(OC(F)(F)F)cc1 ?
RMI FANCM FP: inactive

How did S=c1[nH]nc(-c2ccncc2)n1/N=C\c1cn(-c2ccccc2)nc1-c1cccs1 do in these assays?
RMI FANCM FP: inactive

What do the screens show for `Cc1cc(NC(=O)CCN2C(=O)/C(=C3\SC(=S)N(CCC(=O)Nc4cc(C)on4)C3=O)SC2=S)no1`?
RMI FANCM FP: 21

How did COC(CNC(=O)C(=O)Nc1cccc(N2CCCS2(=O)=O)c1)OC do in these assays?
RMI FANCM FP: inactive

Results for COc1ccc(CC(=O)Nc2cc(-c3ccco3)nn2-c2nc(C)c(C)c(=O)[nH]2)cc1OC ?
RMI FANCM FP: 33

How did CCOc1cc(C)c(C)cc1S(=O)(=O)Nc1ccc(Cl)cn1 do in these assays?
RMI FANCM FP: inactive

Results for CC(C)Oc1ccc(C(=O)Nc2nnc(-c3ccc4c(c3)OCO4)o2)cc1 ?
RMI FANCM FP: inactive

What do the screens show for `CSc1ccc(C(=O)Nc2ccc(Cl)cc2)s1`?
RMI FANCM FP: inactive

What do the screens show for `O=C(Nc1csc(-c2ccc(Oc3ccc(-c4nc(NC(=O)c5nc6ccccc6s5)cs4)cc3)cc2)n1)c1nc2ccccc2s1`?
RMI FANCM FP: 31

What do the screens show for `O=C(Nc1sc2ccccc2c(=O)c1-c1cccs1)c1ccc([N+](=O)[O-])cc1`?
RMI FANCM FP: -19

What do the screens show for `Cc1ccc2nc(NCC3CCCO3)sc2c1` (stereo not drawn)?
RMI FANCM FP: inactive

Results for N#C/C(=C/C1=Cc2ccccc2OC1)c1nc2ccccc2s1 ?
RMI FANCM FP: inactive

What do the screens show for `OC(CN1CCC(O)(c2ccc(Cl)cc2)CC1)c1ccccc1` (stereo not drawn)?
RMI FANCM FP: inactive

How did CCN(CC)S(=O)(=O)c1ccc(NC(=O)c2ccc3c(c2)OCO3)cc1 do in these assays?
RMI FANCM FP: inactive

How did Oc1c(Cl)cc(Cl)cc1/C=N\NC(=S)NC1CC2CCC1C2 (stereo not drawn) do in these assays?
RMI FANCM FP: 11

What do the screens show for `Fc1ccc2nc(Nc3nc(-c4cccs4)cs3)sc2c1`?
RMI FANCM FP: inactive

What do the screens show for `CCOc1ccc(-c2noc(CSc3nc4ccsc4c(=O)n3-c3cccc(OC)c3)n2)cc1`?
RMI FANCM FP: inactive

What do the screens show for `Cc1ccc2nc(C)c(NC(=O)Cc3ccccc3)c(=O)n2c1`?
RMI FANCM FP: inactive

How did COc1ccc(S(=O)(=O)NCC(c2ccc(N(C)C)cc2)N2CCc3ccccc3C2)cc1OC (stereo not drawn) do in these assays?
RMI FANCM FP: inactive

How did COc1ccc(CCC(=O)N2CCN(Cc3nc(-c4ccco4)cs3)CC2)cc1 do in these assays?
RMI FANCM FP: inactive

Results for C(C#CCOc1ccccc1)#CCOc1ccccc1 ?
RMI FANCM FP: inactive

How did O=C(c1cccs1)N1CCC(c2nnc(-c3ccco3)s2)CC1 do in these assays?
RMI FANCM FP: inactive

How did Cn1nc2c(c1NC(=O)/C=C/c1cccs1)CCC2 do in these assays?
RMI FANCM FP: 37

Results for Cc1c(S(=O)(=O)CCNC(=O)Nc2ccccc2Cl)c2ccccc2n1C ?
RMI FANCM FP: inactive

How did O=C(Nc1sc2ccccc2c(=O)c1-c1ccc2c(c1)OCO2)c1cccs1 do in these assays?
RMI FANCM FP: inactive

Results for O=C(Cn1nc(-c2cccs2)c2sc(N3CCCC3)nc2c1=O)NCc1ccccc1 ?
RMI FANCM FP: inactive

How did NS(=O)(=O)c1ccc(N=Cc2cc(Br)ccc2O)cc1 do in these assays?
RMI FANCM FP: inactive

Results for CCOC(=O)c1c(N=Cc2ccc(N(CC)CC)cc2O)sc2c1CCCC2 ?
RMI FANCM FP: inactive

Results for CCOc1ccc2c(c1)=CC(=Cc1sc(=S)n(CC3CCCO3)c1O)C(=O)N=2 (stereo not drawn) ?
RMI FANCM FP: 23

Results for COC(=O)c1ccccc1NS(=O)(=O)c1cccc2cccnc12 ?
RMI FANCM FP: inactive

What do the screens show for `Oc1ccccc1/C=N\NC(=S)NC1CC2C=CC1C2` (stereo not drawn)?
RMI FANCM FP: inactive

Results for O=C(NCCc1ccccc1)c1ccc(CNS(=O)(=O)c2cccc(Cl)c2)cc1 ?
RMI FANCM FP: inactive

How did O=C(CCS(=O)(=O)c1ccc(Cl)cc1)Nc1nnc(-c2ccc(F)cc2)o1 do in these assays?
RMI FANCM FP: 34

Results for Cc1nc(-n2nc(-c3ccco3)cc2NC(=O)COc2ccc(Cl)cc2)[nH]c(=O)c1C ?
RMI FANCM FP: inactive

Results for O=C(NC(=O)c1ccc(F)cc1F)Nc1ccccc1Cl ?
RMI FANCM FP: inactive

How did Cc1ccc(-c2csc(NC(=O)c3nc4ccccc4s3)n2)o1 do in these assays?
RMI FANCM FP: inactive

Results for COc1ccc(CCN2CCC(Nc3nc4ccccc4n3Cc3ccc(F)cc3)CC2)cc1 ?
RMI FANCM FP: 20!

Results for CCOC(=O)C(=O)Nc1c(C)nc2ccc(C)cn2c1=O ?
RMI FANCM FP: inactive

How did CS(=O)(=O)c1cccc(-c2nnc(NC(=O)c3ccc(S(=O)(=O)N4CCc5ccccc5C4)cc3)o2)c1 do in these assays?
RMI FANCM FP: inactive

How did O=C1Nc2ccccc2C1Cc1ccc(N=Cc2cc(Cl)cc(Cl)c2O)cc1 (stereo not drawn) do in these assays?
RMI FANCM FP: inactive

What do the screens show for `OC(c1ccccc1)c1nc2ccccc2[nH]1` (stereo not drawn)?
RMI FANCM FP: inactive

How did C=CCNC(=S)NCc1ccco1 do in these assays?
RMI FANCM FP: inactive

What do the screens show for `Cn1c(=O)c2c(SCC(=O)NC3CCCC3)nc(-c3ccccc3F)nc2n(C)c1=O`?
RMI FANCM FP: inactive

Results for COc1ccc2[nH]c(C(=O)NC3CCN(Cc4ccccc4)CC3)cc2c1 ?
RMI FANCM FP: inactive

How did COc1ccc(-c2noc(CSc3nc4ccsc4c(=O)n3C)n2)cc1 do in these assays?
RMI FANCM FP: inactive

How did COc1ccc2nc(N(CCN(C)C)C(=O)c3ccc(S(=O)(=O)N4CC(C)OC(C)C4)cc3)sc2c1 (stereo not drawn) do in these assays?
RMI FANCM FP: inactive

What do the screens show for `CNC(=S)NCc1sc2ccccc2c1C`?
RMI FANCM FP: inactive

How did Cc1ccc2c(c1)N(C)C(=O)c1cc(NC(=O)c3ccc(OC(C)C)cc3)ccc1O2 do in these assays?
RMI FANCM FP: inactive

What do the screens show for `O=S(=O)(N=Cc1cc(Br)ccc1O)c1ccccc1`?
RMI FANCM FP: 21
